Drawing on PubChem BioAssay AID651610 (Broad Institute, 2012), this text covers inhibition for 50 compounds.

Structures are written as SMILES. Among all 360,000 compounds or so, about 3,900 (1.1%) were called active. The sample holds actives, similar compounds and a random draw of the others, so the mix is not that of the screen. Unmarked numbers belong to inactive results.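 Rule for the calls: active = mean replicate inhibition score of at least 50 and every replicate individually at or above 50; inconclusive = only one of the two criteria met; inactive = mean below 50 and not all replicates reaching 50.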

This experiment in a line: blockers of JRFL envelope-mediated fusion – HeLa-JRFL effector, CEM21 target cells, luciferase, primary screen (AID 651610).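 Note: 0% = plate neutral controls and 100% = maraviroc near 300 nM.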 The settings on record: HeLa-JRFL Env/CEM21 cell fusion, active compounds read high; at 16.7 µM unless noted.
Consider `COc1ccccc1S(=O)(=O)N(C)C[C@@H]1Oc2cc(C#CCC3CCCC3)ccc2S(=O)(=O)N([C@H](C)CO)C[C@H]1C`, for which the inhibition is 34.8%. Under `Cc1noc(C)c1NC(=O)N[C@@H]1CC[C@H](CCNC(=O)C2CCC2)O[C@@H]1CO` stands 5.86%; under `O=C(C[C@@H]1CC[C@@H]2[C@H](COC[C@H](O)CN2C(=O)c2cccnc2)O1)NC1Cc2ccccc2C1`, -0.583%; under `C[C@@H]1CN([C@@H](C)CO)C(=O)c2cc(-c3cncnc3)cnc2O[C@@H]1CN(C)Cc1ccncc1`, 1.5%. With `CCCN(C)C[C@H]1Oc2ncc(C#CC3CCCCC3)cc2C(=O)N([C@H](C)CO)C[C@@H]1C`, the inhibition is 18.3%. Then `C[C@@H]1CCCCO[C@@H](CN(C)C(=O)Nc2cccc3ccccc23)[C@H](C)CN([C@H](C)CO)C(=O)c2cc(NS(C)(=O)=O)ccc2O1`, with -3.83%; and `CN1CCN(CCCCOc2ccccc2-c2ccccc2)CC1`, with 6.99% [at 12.3 µM]; and `Cn1c2ccccc2c2c(C(=O)N3CCN(c4ccc(F)cc4)CC3)cn(C3CCCC3)c(=O)c21`, with 67.5% [at 12.3 µM] (active). Under `COc1ccc(Cl)cc1NC(=O)CN(C)C(=O)CNC(=O)C12CC3CC(CC(C3)C1)C2` stands -38.6% [at 12.3 µM]; under `C[C@@H]1CN([C@@H](C)CO)C(=O)c2cc(NC(=O)Cc3ccccc3)ccc2O[C@@H](C)CCCCO[C@@H]1CN(C)C(=O)Nc1ccccc1`, 34.3%; under `Cc1ccc(S(=O)(=O)Nc2ccc3c(c2)C(=O)N([C@@H](C)CO)C[C@H](C)[C@@H](CN(C)C(=O)Cc2ccccc2)OCCCC[C@H](C)O3)cc1`, -8.35%.

Regarding `C[C@H](CO)N1C[C@H](C)[C@@H](CN(C)S(=O)(=O)c2ccc(Cl)cc2)Oc2ccc(NS(=O)(=O)c3cccs3)cc2CC1=O`, the inhibition is -22%. Under `C[C@@]12C(=O)N(c3cccc(Br)c3)C(=O)N1[C@H](c1ccc(Cl)cc1)[C@@H]1C(=O)N(C3CCCCC3)C(=O)[C@@H]12` stands -9.25% [at 12.3 µM]; under `Cc1ccc(-c2nc3ccc(Cl)cn3c2Cc2ccccc2)cc1`, -27% [at 12.3 µM]. Then `Cc1oc2c(F)c(F)c(F)c(F)c2c1S(=O)(=O)Nc1cccc(C(F)(F)F)c1`, with 55% [at 12.3 µM] (active); and `C[C@@H]1CN([C@H](C)CO)C(=O)c2cccc(NC(=O)Nc3cccc4ccccc34)c2O[C@@H]1CN(C)C(=O)Nc1cccc2ccccc12`, with -85%. Regarding `COc1ccc(CN(C)C[C@@H]2OCCCC[C@@H](C)Oc3ccc(NC(=O)Nc4ccc(OC)cc4)cc3C(=O)N([C@@H](C)CO)C[C@@H]2C)cc1`, the inhibition is -18.5%. Then `Cc1ccc(NS(=O)(=O)c2ccc(C(C)(C)C)cc2)cn1`, with 3.22% [at 12.3 µM]. Under `CCOC(=O)C(C)Oc1cccc2c(=O)n(CC(=O)N3CCc4ccccc43)ccc12` (stereo not given) stands -10.8% [at 12.3 µM]; under `CCCCNc1nc2c(c(=O)n(C)c(=O)n2C)n1Cc1cccc(OC)c1`, 88.5% [at 12.3 µM] (active). Under `CO[C@@H]1CN(C)C(=O)c2cc(NS(=O)(=O)c3cccc(Cl)c3)ccc2OC[C@@H](C)NC[C@@H]1C` stands 0.008%; under `COCC(=O)N1C[C@@H](C)[C@H](OC)CN(C)C(=O)c2cc(NC(=O)c3cc(C)on3)ccc2OC[C@@H]1C`, -4.38%; under `Cc1ccc(-n2c(O)c(C=Nc3ccc(S(=O)(=O)Nc4ncccn4)cc3)c3ccccc3c2=O)cc1C`, 65% [at 12.3 µM] (active). In the case of `COc1ccc(CCN2C(=O)c3[nH]nc(-c4ccccc4O)c3C2c2ccc(C)cc2)cc1OC` (stereo not given), the inhibition is 101% [at 12.3 µM] (active). Then `COc1ccc(C(=O)Nc2cc(S(=O)(=O)N3CCCC3)ccc2Cl)cc1`, with -8.82% [at 12.3 µM]; and `CCN(C(=O)CN1C(=O)/C(=C/c2ccc(F)cc2)SC1=S)C1CCS(=O)(=O)C1` (stereo not given), with -11.4% [at 12.3 µM]; and `Cc1cccnc1C(NC(=O)C1CCN(Cc2ccc(Cl)c(Cl)c2)CC1)c1ccc(Cl)cc1` (stereo not given), with 62.7% [at 12.3 µM] (active). As to `CC1(C)C(=O)Nc2ccccc2N1C(=O)COC(=O)Cn1cnc2ccccc2c1=O`, the inhibition was -40.1% [at 12.3 µM]. Under `NC(c1ccccc1)c1csc(NC(=O)Nc2cccc(C(F)(F)F)c2)n1` (stereo not given) stands 39.2% [at 12.3 µM]; under `C[C@@H]1CCCCO[C@H](CN(C)Cc2ccccc2)[C@@H](C)CN([C@H](C)CO)C(=O)c2cc(NS(C)(=O)=O)ccc2O1`, -1.64%; under `Cc1noc(C)c1S(=O)(=O)Nc1ccc2c(c1)CC(=O)N([C@H](C)CO)C[C@@H](C)[C@@H](CN(C)Cc1ccc(C(=O)O)cc1)O2`, 20.1%. Then `C[C@H](CO)N1C[C@H](C)[C@@H](CN(C)C(=O)C2CC2)Oc2cc(-c3cccc(C#N)c3)ccc2S1(=O)=O`, with 6.81%; and `C[C@H]1CN([C@@H](C)CO)C(=O)c2cc(NC(=O)NC3CCCCC3)ccc2O[C@@H]1CN(C)S(=O)(=O)c1cccs1`, with 7.17%. Under `CC(=O)c1ccc(-c2nnc(CCC(=O)N(C)Cc3cnc4ccccn34)o2)s1` stands 0.752% [at 12.3 µM]; under `O=C(Nc1ccc(N2CCN(C(=O)c3ccccc3)CC2)c(Cl)c1)c1cccnc1`, 86.4% [at 12.3 µM] (active); under `COc1ccc(S(=O)(=O)N(C)C[C@@H]2Oc3ccc(NC(=O)Nc4c(C)noc4C)cc3C(=O)N([C@H](C)CO)C[C@@H]2C)cc1`, -131% [at 12.3 µM]. Regarding `CCCOc1cccc(C(=O)NCCCNC(=O)c2cccnc2)c1`, the inhibition was 11.1% [at 12.3 µM]. Then `O=C(COc1ccccc1[N+](=O)[O-])N/N=C/c1ccc[nH]1`, with -18.2% [at 12.3 µM].

In the case of `C[C@@H]1CN([C@H](C)CO)C(=O)c2cccc(NS(=O)(=O)c3ccc(Cl)cc3)c2O[C@H]1CN(C)Cc1ccc(C(F)(F)F)cc1`, the inhibition is 9.64%. Under `C[C@H](CO)N1C[C@H](C)[C@@H](CN(C)S(=O)(=O)c2ccccc2)Oc2ccc(NC(=O)Nc3ccc(F)cc3)cc2CC1=O` stands -10.6%; under `CN(C(=O)CCN1C(=O)/C(=C/c2ccccc2F)SC1=S)C1CCS(=O)(=O)C1` (stereo not given), -6.28% [at 12.3 µM]. Under `COc1ccc(C(C)(C)C)cc1NC(=O)CN(C)C1=NS(=O)(=O)c2ccccc21` stands 64.3% [at 12.3 µM] (active). Then `O=S1(=O)c2c(cccc2N2CCCC2)O[C@H](COCc2ccccc2)CN1C1CC1`, with -8.42% [at 12.3 µM]; and `CC(=O)N[C@H]1CC[C@H](CCNC(=O)C2CC2)O[C@H]1CO`, with -15.4%; and `COC(=O)C1CCN(C(=O)COC(=O)c2cc(S(=O)(=O)N3CCOCC3)ccc2C)CC1`, with 72.4% [at 12.3 µM] (active). For `CCc1ccc(N(CC(=O)NCc2cccnc2)S(=O)(=O)c2ccccc2)cc1`, the inhibition was 10.5% [at 12.3 µM]. Under `COc1ccccc1CC1(C)C(=O)Nc2ccc(OC(F)(F)F)cc21` (stereo not given) stands 5.2% [at 12.3 µM]; under `Cc1ccc(C(=O)N/C(=C\c2cccs2)C(=O)NCCc2ccccn2)cc1C`, -3.78% [at 12.3 µM]; under `CCOc1cc(/C=N/NC(=O)OC)ccc1OCCSc1ccc(Cl)cc1`, 4.12% [at 12.3 µM]. Then `CCc1ccc(OCC(=O)NCC(c2ccc(Cl)cc2)N2CCCCC2)cc1` (stereo not given), with 73.9% [at 12.3 µM] (active).
